From PubChem BioAssay AID1159580 (chemical genetic matrix, 2015)
Among all 5,500 compounds or so, about 2,000 (36%) were called active. Another 18% or so got no clear call; they are omitted. Cut-off read from the data, not from the text of the source: active = normalized growth mostly below about 0.91 (no sharp cut-off); inconclusive = no clear call, values can overlap the other calls; inactive = mostly above about 0.92. The list shows a part of the results.

Assay: chemical genetic growth profiling, strain panel (AID 1159580);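 note: tested at 20 µM; growth read once vehicle control cultures reached saturation at 30 °C; 1 = growth at the plate median or of vehicle wells; lower values mean less growth of the strain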
Settings: S. cerevisiae deletion strains, growth OD
[1] = locus YAL040C, strain CLN3, stronger effect = lower value
[2] = locus YDR363W, strain ESC2, stronger effect = lower value
[3] = locus YER002W, strain NOP16, stronger effect = lower value
[4] = locus YGR078C, strain PAC10, stronger effect = lower value
[5] = locus YMR263W, strain SAP30, stronger effect = lower value
[6] = locus YMR307W, strain GAS1, stronger effect = lower value
[7] = locus YNL175C, strain NOP13, stronger effect = lower value
[8] = locus YNL197C, strain WHI3, stronger effect = lower value
[9] = locus YNL224C, strain SQS1, stronger effect = lower value
[10] = locus YNL322C, strain KRE1, stronger effect = lower value
[11] = locus YOR083W, strain WHI5 (second series), stronger effect = lower value
[12] = locus YHR030C, strain SLT2, stronger effect = lower value
[13] = locus YHR079C, strain IRE1, stronger effect = lower value
[14] = locus YJL095W, strain BCK1, stronger effect = lower value
[15] = locus YJR066W, strain TOR1, stronger effect = lower value
[16] = locus YLR113W, strain HOG1, stronger effect = lower value
[17] = locus YNL183C, strain NPR1, stronger effect = lower value
[18] = locus YOR231W, strain MKK1, stronger effect = lower value
[19] = locus YPL256C, strain CLN2, stronger effect = lower value
[20] = locus YJR075W, strain HOC1, stronger effect = lower value
[21] = locus YNL153C, strain GIM3, stronger effect = lower value
[22] = locus YCL061C, strain MRC1, stronger effect = lower value

Measured: normalized growth

CCn1c(=O)[nH]c2cc(Cl)c(Cl)cc21
inactive: [1] 0.99 | locus YCL061C, strain MRC1 (second series), stronger effect = lower value 1.01 | [2] 0.992 | [3] 0.986 | [4] 0.992 | [5] 1 | [6] 1 | [7] 0.98 | [8] 1 | [9] 1 | [10] 1.01 | [11] 1.04

O=C1c2ccccc2C(=O)C1(O)C1(O)C(=O)c2ccccc2C1=O
inactive: [12] 1.04 | [13] 1.04 | [14] 1.04 | [15] 0.953 | [16] 1.03 | [17] 0.984 | [18] 1.05 | [19] 1.07

COC1=C(OC)C(=O)c2ccccc2C1=O
active: [2] 0.734 | [6] 0.886 | [21] 0.703
inactive: [1] 0.962 | [3] 0.985 | [4] 0.995 | [20] 0.998 | [5] 1.02 | [7] 0.978 | [8] 0.941 | [9] 0.977 | [11] 0.883

Nc1cccc2c1C(=O)c1ccccc1-2
inactive: locus YDR150W, strain NUM1, stronger effect = lower value 0.95 | [10] 1.03
active: locus YAL013W, strain DEP1, stronger effect = lower value 0.676 | locus YBR229C, strain ROT2, stronger effect = lower value 0.313 | [22] 0.438 | locus YDL101C, strain DUN1, stronger effect = lower value 0.368 | locus YEL061C, strain CIN8, stronger effect = lower value 0.516 | [4] 0.617 | [12] 0.134 | locus YHR087W, strain rtc3, stronger effect = lower value 0.0566 | locus YJR043C, strain POL32, stronger effect = lower value 0.756 | [20] 0.0797 | locus YKL190W, strain CNB1, stronger effect = lower value 0.046 | locus YLR039C, strain RIC1, stronger effect = lower value 0.06 | locus YLR058C, strain SHM2 (second series), stronger effect = lower value 0.0581 | locus YLR085C, strain ARP6, stronger effect = lower value 0.0974 | locus YLR262C, strain YPT6, stronger effect = lower value 0.138 | locus YML094W, strain GIM5, stronger effect = lower value 0.553 | locus YMR219W, strain ESC1, stronger effect = lower value 0.664 | [5] 0.837 | [21] 0.125 | locus YNL298W, strain CLA4 (second series), stronger effect = lower value 0.267 | locus YNR030W, strain Alg12, stronger effect = lower value 0.729 | locus YOL006C, strain TOP1, stronger effect = lower value 0.0699 | locus YPL055C, strain LGE1, stronger effect = lower value 0.6 | locus YPL241C, strain CIN2, stronger effect = lower value 0.675 | locus YPR135W, strain CTF4, stronger effect = lower value 0.167

O=C1C=CC(=O)c2ccccc21
inactive: locus YER111C, strain swi4, stronger effect = lower value 0.917 | locus YJL129C, strain trk1, stronger effect = lower value 0.951
active: locus YAL021C, strain ccr4, stronger effect = lower value 0.0676 | locus YAL026C, strain drs2, stronger effect = lower value 0.0697 | locus YAL030W, strain snc1, stronger effect = lower value 0.0571 | locus YBL061C, strain skt5, stronger effect = lower value 0.0618 | locus YBR009C, strain hhf1, stronger effect = lower value 0.064 | locus YBR023C, strain chs3, stronger effect = lower value 0.0634 | locus YBR171W, strain sec66, stronger effect = lower value 0.0895 | locus YBR231C, strain swc5, stronger effect = lower value 0.0652 | locus YBR279W, strain paf1, stronger effect = lower value 0.0871 | locus YCL011C, strain gbp2, stronger effect = lower value 0.0594 | locus YCL016C, strain dcc1, stronger effect = lower value 0.0722 | [22] 0.0703 | locus YCL069W, strain vba3, stronger effect = lower value 0.0688 | locus YCR088W, strain abp1, stronger effect = lower value 0.0699 | locus YDL005C, strain med2, stronger effect = lower value 0.0758 | locus YDL040C, strain nat1, stronger effect = lower value 0.0706 | locus YDR001C, strain nth1, stronger effect = lower value 0.0722 | locus YDR069C, strain doa4, stronger effect = lower value 0.0698 | locus YDR137W, strain rgp1, stronger effect = lower value 0.288 | locus YDR159W, strain sac3, stronger effect = lower value 0.36 | locus YDR195W, strain ref2 0.13 | locus YDR297W, strain sur2, stronger effect = lower value 0.0592 | locus YDR334W, strain swr1, stronger effect = lower value 0.0769 | locus YDR335W, strain msn5, stronger effect = lower value 0.0683 | locus YDR392W, strain spt3, stronger effect = lower value 0.109 | locus YEL003W, strain gim4, stronger effect = lower value 0.0565 | locus YEL037C, strain rad23, stronger effect = lower value 0.0781 | locus YEL061C, strain CIN8 (second series), stronger effect = lower value 0.0717 | locus YER015W, strain faa2, stronger effect = lower value 0.0627 | locus YER016W, strain bim1, stronger effect = lower value 0.0642 | locus YER155C, strain BEM2 (second series), stronger effect = lower value 0.107 | locus YFR010W, strain ubp6, stronger effect = lower value 0.0794 | locus YGL167C, strain pmr1, stronger effect = lower value 0.0772 | locus YGL173C, strain kem1, stronger effect = lower value 0.0709 | locus YGL227W, strain vid30, stronger effect = lower value 0.0707 | locus YGL240W, strain doc1, stronger effect = lower value 0.0798 | locus YGL253W, strain hxk2, stronger effect = lower value 0.0667 | locus YHR013C, strain ard1, stronger effect = lower value 0.138 | locus YHR027C, strain rpn1, stronger effect = lower value 0.0646 | [12] 0.102 | [13] 0.12 | locus YHR142W, strain chs7, stronger effect = lower value 0.0814 | locus YJL092W, strain hpr5, stronger effect = lower value 0.074 | locus YJL095W, strain BCK1 (second series), stronger effect = lower value 0.0589 | [14] 0.116 | locus YJL115W, strain asf1, stronger effect = lower value 0.0842 | locus YJL154C, strain vps35, stronger effect = lower value 0.0701 | locus YJL164C, strain tpk1, stronger effect = lower value 0.0603 | locus YJL166W, strain qcr8, stronger effect = lower value 0.0677 | locus YJL187C, strain SWE1, stronger effect = lower value 0.0597 | [15] 0.116 | locus YKL160W, strain elf1, stronger effect = lower value 0.0712 | locus YKR026C, strain gcn3, stronger effect = lower value 0.0708 | locus YKR091W, strain srl3, stronger effect = lower value 0.0627 | locus YLL001W, strain dnm1, stronger effect = lower value 0.071 | locus YLL026W, stronger effect = lower value 0.0579 | locus YLL041C, strain sdh2, stronger effect = lower value 0.0596 | locus YLR027C, strain aat2, stronger effect = lower value 0.0574 | [16] 0.135 | locus YLR221C, strain rsa3, stronger effect = lower value 0.0579 | locus YLR258W, strain gsy2, stronger effect = lower value 0.0611 | locus YLR262C, strain YPT6 (second series), stronger effect = lower value 0.0853 | locus YLR320W, strain mms22, stronger effect = lower value 0.0864 | locus YLR342W, strain FKS1, stronger effect = lower value 0.0683 | locus YLR357W, strain rsc2, stronger effect = lower value 0.137 | locus YLR370C, strain arc18, stronger effect = lower value 0.0746 | locus YLR384C, strain iki3, stronger effect = lower value 0.0643 | locus YML120C, strain ndi1, stronger effect = lower value 0.827 | locus YMR058W, strain fet3, stronger effect = lower value 0.0712 | locus YMR125W, strain sto1, stronger effect = lower value 0.0829 | locus YMR129W, stronger effect = lower value 0.0615 | locus YMR205C, strain PFK2, stronger effect = lower value 0.092 | locus YMR231W, strain pep5, stronger effect = lower value 0.0667 | locus YNL071W, strain lat1, stronger effect = lower value 0.0615 | [17] 0.338 | locus YNL209W, strain ssb2, stronger effect = lower value 0.0608 | locus YNL248C, strain rpa49, stronger effect = lower value 0.0841 | locus YNL322C, strain KRE1 (second series), stronger effect = lower value 0.0674 | locus YNR049C, strain mso1, stronger effect = lower value 0.0752 | locus YOR001W, strain rrp6, stronger effect = lower value 0.0696 | locus YOR070C, strain gyp1, stronger effect = lower value 0.0608 | locus YOR080W, strain dia2, stronger effect = lower value 0.114 | locus YOR083W, strain WHI5, stronger effect = lower value 0.0702 | locus YOR106W, strain vam3, stronger effect = lower value 0.0684 | [18] 0.111 | locus YOR265W, strain rbl2, stronger effect = lower value 0.0588 | locus YOR270C, strain vph1, stronger effect = lower value 0.124 | locus YOR290C, strain snf2, stronger effect = lower value 0.842 | locus YPL051W, strain arl3, stronger effect = lower value 0.0626 | locus YPL078C, strain atp4, stronger effect = lower value 0.41 | locus YPL106C, strain sse1, stronger effect = lower value 0.0998 | locus YPL240C, strain hsp82, stronger effect = lower value 0.0586 | [19] 0.128
